Reference: PubChem BioAssay (Tox21)
Records with an inconclusive call do not appear. Calls of active or inactive are those of the source. Unless noted, calls come from the whole dose curve.

Assays:
[1] = Nuclear factor erythroid 2-related factor 2/antioxidant responsive element (Nrf2/ARE) small molecule agonists: qHTS cell viability counter screen in human keratinocytes (AID 1919968; active = well fitted curve in the direction sought with a large enough effect in the repeat runs; an effect the other way counts as inactive or inconclusive; note: nearly all actives have a fitted effect of over 55% in size)
In short: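 After a 5 h attachment period, ARE-reporter keratinocytes were dosed with compounds in DMSO and then cultured 23 h at 37 C. Cell viability came from CellTiter-Fluor signal read after a further 1 h.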

[2] = Nuclear factor erythroid 2-related factor 2/antioxidant responsive element (Nrf2/ARE) small molecule agonists: luciferase reporter gene qHTS assay in human keratinocytes (AID 1919969); note: nearly all actives have a fitted effect of over 35% in size
[3] = biological target: Gonadotropin-releasing hormone receptor (Homo sapiens) (UniProt P30968); experiment: Human gonadotropin-releasing hormone receptor (GnRHR) small molecule agonists, calcium flux assay in GnRHR-HEK293 cells (AID 1920063); note: nearly all actives have a fitted effect of over 35% in size
Gonadotropin-releasing hormone receptor (Homo sapiens), sequence (P30968 whole entry, looked up): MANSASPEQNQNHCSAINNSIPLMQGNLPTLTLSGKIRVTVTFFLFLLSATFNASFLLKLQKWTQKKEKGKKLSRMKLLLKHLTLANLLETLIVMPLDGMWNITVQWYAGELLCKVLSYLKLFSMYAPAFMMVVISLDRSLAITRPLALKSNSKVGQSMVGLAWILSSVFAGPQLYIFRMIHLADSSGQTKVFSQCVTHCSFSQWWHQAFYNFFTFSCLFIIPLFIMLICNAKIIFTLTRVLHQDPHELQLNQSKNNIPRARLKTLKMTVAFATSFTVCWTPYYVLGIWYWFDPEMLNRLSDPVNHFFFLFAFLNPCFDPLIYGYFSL
In short: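 We seeded human GnRHR-expressing HEK293 cells for 18 hours, loaded them with calcium dye for an hour at 37 C, added test compounds, and recorded fluorescence intensity kinetically for three minutes.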

[4] = biological target: KiSS-1 receptor (Homo sapiens) (UniProt Q969F8); experiment: Human kisspeptin (KISS1R) small molecule agonists, calcium flux assay in KISS1R-HEK293 cells (AID 1920064; active = well fitted curve in the direction sought with a large enough effect in the repeat runs; an effect the other way counts as inactive or inconclusive)
KiSS-1 receptor (Homo sapiens), sequence (Q969F8 whole entry, looked up): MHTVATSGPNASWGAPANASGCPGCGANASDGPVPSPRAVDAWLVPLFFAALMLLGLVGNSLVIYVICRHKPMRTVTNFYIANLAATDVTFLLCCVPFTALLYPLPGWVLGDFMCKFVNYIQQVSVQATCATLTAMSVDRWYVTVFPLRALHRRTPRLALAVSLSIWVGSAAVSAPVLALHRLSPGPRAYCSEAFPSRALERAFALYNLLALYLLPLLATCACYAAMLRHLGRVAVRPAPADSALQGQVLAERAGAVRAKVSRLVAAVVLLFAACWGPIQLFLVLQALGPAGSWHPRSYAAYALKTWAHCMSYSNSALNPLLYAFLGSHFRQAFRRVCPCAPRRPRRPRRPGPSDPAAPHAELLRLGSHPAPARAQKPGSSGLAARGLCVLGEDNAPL
In short: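 Kinetic calcium assay, 1 s sampling over 3 min at Ex/Em 480/540, in HEK293 cells engineered with human KISS1R; compounds delivered in DMSO after 1 h dye loading.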

[5] = G protein-coupled receptor (GPCR) small molecule agonists, calcium flux assay: HEK293 wild type cell line counter screen (AID 1920065)
In short: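 Calcium-sensitive dye, loaded 1 h at 37 C into cells cultured 18 h, reports compound-evoked calcium release as fluorescence (Ex/Em 480/540), measured over 3 min. Agonist mode; 15-point titrations, triplicate.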

[6] = p53 small molecule agonists, cell-based qHTS assay with human liver microsomes (AID 1963577)
In short: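 p53RE-bla cells, 4,000/well, compound added after 5 h, with human liver microsomes 0.5 mg/mL and NADPH 0.5 mg/mL final; 16 h at 37 C, then LiveBLAzer 2 h RT, fluorescence.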

[7] = p53 small molecule agonists, cell-based qHTS assay with rat liver microsomes (AID 1963578)
In short: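 p53RE-bla cells, 4,000/well, pre-incubated 5 h, then given compounds plus rat liver microsomes (0.5 mg/mL final) and NADPH (0.5 mg/mL final). Incubation 16 h at 37 C; beta-lactamase reporter read by LiveBLAzer fluorescence after 2 h at room temperature.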

[8] = p53 small molecule agonists, cell-based qHTS assay with human liver microsomes: qHTS cell viability counter screen (AID 1963579); note: nearly all actives have a fitted effect of over 45% in size
In short: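 p53RE-bla cells, 4,000/well, dosed 5 hours after plating, with human liver microsomes (0.5 mg/mL final) plus NADPH (0.5 mg/mL final), 16 hours at 37 C. Viability read as CellTiter-Glo luminescence after 30 min at room temperature.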

[9] = p53 small molecule agonists, cell-based qHTS assay with rat liver microsomes: qHTS cell viability counter screen (AID 1963580); note: nearly all actives have a fitted effect of over 45% in size
In short: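 HCT-116 p53RE-bla, 4,000 cells/well, 5 h pre-incubation; cpd + rat liver microsomes 0.5 mg/mL + NADPH 0.5 mg/mL (final); 16 h, 37 C; CellTiter-Glo, 30 min RT; luminescence.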

[10] = p53 small molecule agonists, cell-based qHTS assay: qHTS cell viability counter screen (AID 1963581); note: nearly all actives have a fitted effect of over 45% in size
In short: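 Following 5 h attachment, HCT-116 p53RE-bla cells took up compound for 16 h at 37 C; the reporter was read with B/G FRET substrate (2 h RT), and viability then via CellTiter-Glo ATP luminescence.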

[11] = p53 small molecule agonists, cell-based qHTS assay (AID 1963582; active = well fitted activation curve with a large enough effect in the signal ratio in the repeat runs, not every such curve was filed as active; the % refers to the signal ratio)
In short: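 In this cell-based concentration-response screen, a p53 response element drives beta-lactamase; cells received DMSO-borne compounds after 5 h culture and were incubated a further 16 h before FRET substrate development.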

[12] = biological target: 5-hydroxytryptamine receptor 2A (Homo sapiens) (UniProt P28223); experiment: 5-hydroxytryptamine receptor 2A (HTR2A) small molecule antagonists, cell-based qHTS assay (AID 1963586); note: nearly all actives have a fitted effect of over 45% in size
5-hydroxytryptamine receptor 2A (Homo sapiens), sequence (P28223 whole entry, looked up): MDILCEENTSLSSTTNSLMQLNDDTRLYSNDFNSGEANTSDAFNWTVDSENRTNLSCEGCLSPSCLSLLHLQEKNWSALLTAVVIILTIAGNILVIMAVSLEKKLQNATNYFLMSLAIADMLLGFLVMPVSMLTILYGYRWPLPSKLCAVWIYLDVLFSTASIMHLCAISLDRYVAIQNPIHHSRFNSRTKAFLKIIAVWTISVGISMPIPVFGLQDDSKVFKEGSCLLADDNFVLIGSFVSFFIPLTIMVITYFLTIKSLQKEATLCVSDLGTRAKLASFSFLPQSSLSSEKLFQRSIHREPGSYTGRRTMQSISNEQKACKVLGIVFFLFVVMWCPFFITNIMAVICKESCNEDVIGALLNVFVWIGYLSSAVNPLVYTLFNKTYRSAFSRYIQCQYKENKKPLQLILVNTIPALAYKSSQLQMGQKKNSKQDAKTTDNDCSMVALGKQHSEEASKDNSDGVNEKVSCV
In short: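 Antagonist-mode intracellular calcium assay: DOI (4 nM) added after 5 min compound pre-incubation at room temperature to dye-loaded HTR2A-CHO cells. Fluorescence followed for 3 min, sampled every second.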

[13] = biological target: 5-hydroxytryptamine receptor 2A (Homo sapiens) (UniProt P28223); experiment: 5-hydroxytryptamine receptor 2A (HTR2A) small molecule agonists, cell-based qHTS assay (AID 1963587); note: nearly all actives have a fitted effect of over 30% in size
In short: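 Kinetic calcium-flux fluorescence (2 min, 1 sec intervals) after compound addition in agonist mode. HTR2A-CHO cells were cultured 18 h, then dye-loaded 1 h at 37 C.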

[14] = biological target: Muscarinic acetylcholine receptor M1 (Homo sapiens) (UniProt P11229); experiment: Cholinergic receptor muscarinic 1 (CHRM1) small molecule antagonists, cell-based qHTS assay (AID 1963588); note: nearly all actives have a fitted effect of over 40% in size
Muscarinic acetylcholine receptor M1 (Homo sapiens), sequence (P11229 whole entry, looked up): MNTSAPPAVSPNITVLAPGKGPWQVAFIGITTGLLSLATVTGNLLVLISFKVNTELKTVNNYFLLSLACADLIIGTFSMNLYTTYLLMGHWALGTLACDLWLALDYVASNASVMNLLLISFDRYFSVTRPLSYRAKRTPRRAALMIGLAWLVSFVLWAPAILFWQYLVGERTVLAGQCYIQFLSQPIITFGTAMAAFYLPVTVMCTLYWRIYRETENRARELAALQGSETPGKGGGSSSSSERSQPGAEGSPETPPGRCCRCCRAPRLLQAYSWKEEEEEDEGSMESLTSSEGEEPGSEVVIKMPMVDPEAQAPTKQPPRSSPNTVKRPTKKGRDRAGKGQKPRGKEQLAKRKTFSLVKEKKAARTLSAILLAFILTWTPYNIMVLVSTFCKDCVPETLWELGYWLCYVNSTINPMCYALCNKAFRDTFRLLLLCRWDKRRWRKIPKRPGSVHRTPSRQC
In short: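 CHRM1-CHO calcium-flux assay, antagonist mode. Cells were seeded 18 h, dye-loaded 1 h at 37 C and given compound for 5 min at RT, then acetylcholine was added at 50nM. FDSS fluorescence was read 3 min; 15 concentrations, three runs.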

[15] = biological target: Muscarinic acetylcholine receptor M1 (Homo sapiens) (UniProt P11229); experiment: Cholinergic receptor muscarinic 1 (CHRM1) small molecule agonists, cell-based qHTS assay (AID 1963589); note: nearly all actives have a fitted effect of over 35% in size
In short: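 Measures agonist-induced intracellular calcium rise. Stable human CHRM1 CHO line, 1 h dye load at 37 C, compounds from DMSO, kinetic fluorescence read.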

[16] = cAMP Responsive Elements (CRE) small molecule agonists, cell-based qHTS assay (AID 1963590)
In short: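 A CRE-responsive beta-lactamase reporter in HEK 293T cells was used. Treatment ran 3 h at 37 C; detection used LiveBLAzer B/G FRET substrate for 2 h at room temperature.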

[17] = cAMP Responsive Elements (CRE) small molecule antagonists, cell-based qHTS assay (AID 1963591; active = well fitted inhibition curve with a large enough effect in the signal ratio in the repeat runs, not every such curve was filed as active; the % refers to the signal ratio)
In short: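 HEK293T cells carrying a CRE-driven beta-lactamase reporter receive compound and NKH477 (0.25 uM final) for 3 h. Fluorescence from LiveBLAzer B/G FRET substrate is read after 2 h at room temperature.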

[18] = biological target: Beta-2 adrenergic receptor (Homo sapiens) (UniProt P07550); experiment: Adrenergic beta2 receptor (ADRB2) small molecule antagonists, cell-based qHTS assay (AID 1963592); note: series mostly up to about 92 µM; nearly all actives have a fitted effect of over 50% in size
Beta-2 adrenergic receptor (Homo sapiens), sequence (P07550 whole entry, looked up): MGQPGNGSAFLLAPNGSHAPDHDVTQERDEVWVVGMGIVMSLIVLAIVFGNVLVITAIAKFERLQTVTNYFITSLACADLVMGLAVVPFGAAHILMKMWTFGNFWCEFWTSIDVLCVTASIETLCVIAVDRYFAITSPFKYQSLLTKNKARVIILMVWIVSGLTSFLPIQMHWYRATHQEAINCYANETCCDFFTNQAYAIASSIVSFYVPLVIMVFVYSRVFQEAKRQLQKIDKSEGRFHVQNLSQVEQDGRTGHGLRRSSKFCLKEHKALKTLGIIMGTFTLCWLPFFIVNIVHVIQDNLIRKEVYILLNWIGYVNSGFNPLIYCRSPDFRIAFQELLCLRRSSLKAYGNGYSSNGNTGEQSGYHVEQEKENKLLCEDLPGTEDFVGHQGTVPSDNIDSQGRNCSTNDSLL
In short: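 Cells (CHO, stable ADRB2 overexpression) incubated 18-20hr at 37C; compounds added from DMSO; agonist mix (1nM isoproterenol, 100uM IBMX, 25uM Ro-20-1724) added; 0.5hr RT; d2-cAMP and anti-cAMP-cryptate added; 1hr RT; 665/615 nm read.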

[19] = biological target: Beta-2 adrenergic receptor (Homo sapiens) (UniProt P07550); experiment: Adrenergic beta2 receptor (ADRB2) small molecule agonists, cell-based qHTS assay (AID 1963593);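 note: CHO cells stably overexpressing human ADRB2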
In short: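 CHO cells stably over-expressing ADRB2 were plated overnight at 37C, then dosed with compounds plus a stimulation mix containing 100uM IBMX and 25uM Ro-20-1724 for 0.5hr at room temperature. cAMP was measured by HTRF competition, 1hr.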

[20] = biological target: D(2) dopamine receptor (Homo sapiens) (UniProt P14416); experiment: Dopamine D2 receptor (DRD2) small molecule agonists, cell-based qHTS assay (AID 1963594); note: nearly all actives have a fitted effect of over 35% in size
D(2) dopamine receptor (Homo sapiens), sequence (P14416 whole entry, looked up): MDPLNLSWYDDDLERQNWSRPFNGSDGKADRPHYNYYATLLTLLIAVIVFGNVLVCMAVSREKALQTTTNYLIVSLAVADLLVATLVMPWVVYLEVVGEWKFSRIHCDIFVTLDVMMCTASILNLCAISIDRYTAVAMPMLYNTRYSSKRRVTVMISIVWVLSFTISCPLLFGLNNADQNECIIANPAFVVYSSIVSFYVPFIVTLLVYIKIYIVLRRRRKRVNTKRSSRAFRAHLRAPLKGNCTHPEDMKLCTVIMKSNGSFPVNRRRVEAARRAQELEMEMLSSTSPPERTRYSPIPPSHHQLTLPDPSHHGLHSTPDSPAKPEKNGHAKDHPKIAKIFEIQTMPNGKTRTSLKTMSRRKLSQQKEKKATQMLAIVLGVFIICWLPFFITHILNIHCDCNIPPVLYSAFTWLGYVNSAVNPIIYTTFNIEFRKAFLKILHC
In short: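 cAMP accumulation in DRD2-HEK293 cells measured by HTRF after 1 h detection; compounds added 10 min before NKH477 (200nM […]) forskolin-analogue stimulation, 30 min at room temperature, with Ro20-1724 present at 0.1 mM final.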

Measured: Potency

C1CN(CCOCCN2CCOCC2)CCO1
inactive: all assays above

Cc1cccc(C)c1NC(=O)CC12CCCN1CCC2
inactive: all assays above

CCCCCCC(C)(C)C(=O)O
inactive: all assays above

O=C1NC2NC(=O)NC2N1 (stereo unspecified)
not listed: [17] | [18] | [19] | [20]
inactive: all other assays above

O=C(O)CNC(=O)c1ccc(CO)o1
inactive: all assays above

C=CCOCC(O)CO (stereo unspecified)
inactive: all assays above

CC(C)(O)Cc1ccccc1
inactive: all assays above

C[Si](C)(C)Cl
inactive: all assays above
